Laboratory results published in PubChem BioAssay (NCI).
The panel holds about 79,000 compounds, 15% with a hit somewhere; the sample as a whole holds those more often. Values without a mark were called inactive. Activity calls are given as the source filed them. Rule as the data show it: active = growth inhibition above about 70%; inactive = the rest.

How the values were obtained:
[1] = NCI Yeast Anticancer Drug Screen. Data for the rad52 strain (AID 147);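 also: 0% = growth of vehicle-treated control cultures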; settings: S. cerevisiae rad52 mutant growth inhibition, hits give high values
How it was run: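 Here a repair-compromised yeast strain receives each compound; its growth is then quantified and normalised to vehicle-only controls.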

[2] = NCI Yeast Anticancer Drug Screen. Data for the wt1 strain (AID 149);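 also: 0% = growth of vehicle-treated wt1 cultures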; settings: S. cerevisiae wt1 strain (SPY 50644) growth inhibition, hits give high values
How it was run: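 Measured: growth of wt1 yeast under compound versus vehicle treatment, reported as inhibition.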

[3] = NCI Yeast Anticancer Drug Screen. Data for the rad50EPP+ strain (AID 151);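 also: 0% = growth of vehicle-treated control cultures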; settings: S. cerevisiae rad50 mutant strain, hits give high values
How it was run: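 Read-out is yeast growth inhibition relative to vehicle; cells used were the rad50EPP+ strain.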

[4] = NCI Yeast Anticancer Drug Screen. Data for the mgt1 strain (AID 153); settings: S. cerevisiae mgt1 mutant growth inhibition, hits give high values
How it was run: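 Measured: inhibition of mgt1 yeast growth by compound, normalized to vehicle-treated cultures.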

[5] = NCI Yeast Anticancer Drug Screen. Data for the rad50 strain (AID 155);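 also: 0% = growth of vehicle-only cultures of the same strain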; settings: S. cerevisiae rad50 strain growth inhibition, hits give high values
How it was run: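 Growth of the mutant yeast was measured after compound exposure and referenced to vehicle-treated cultures.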

[6] = NCI Yeast Anticancer Drug Screen. Data for the mec2-1 strain (AID 157); settings: S. cerevisiae mec2-1 strain, hits give high values
How it was run: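 Using mec2-1 yeast: add compound, measure growth, express inhibition versus vehicle-treated cultures.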

[7] = NCI Yeast Anticancer Drug Screen. Data for the rad14 strain (AID 159);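 also: 0% = growth of vehicle-treated control cultures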; settings: S. cerevisiae rad14 strain growth inhibition, hits give high values
How it was run: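 Here, inhibition of yeast growth was measured after compound exposure, using a strain with a genetic defect in DNA damage repair and vehicle-treated cultures as the reference.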

[8] = NCI Yeast Anticancer Drug Screen. Data for the sgs1 mgt1 strain (AID 161);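 also: 0% = growth of cultures given vehicle only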; settings: S. cerevisiae sgs1 mgt1 strain, hits give high values
How it was run: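 Growth of a repair-deficient yeast mutant was monitored after compound treatment and expressed as inhibition relative to vehicle-treated cultures.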

[9] = NCI Yeast Anticancer Drug Screen. Data for the CLN2oe strain (AID 163);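 also: 0% = growth of vehicle-only control cultures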; settings: S. cerevisiae CLN2oe strain, hits give high values
How it was run: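 Whole-cell yeast growth assay. A strain engineered for altered cell-cycle control received compound, and inhibition relative to vehicle-treated cultures was recorded.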

[10] = NCI Yeast Anticancer Drug Screen. Data for the cln2 rad14 strain (AID 165);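 also: 0% = growth equal to vehicle treated cultures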; settings: S. cerevisiae cln2 rad14 strain, hits give high values
How it was run: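 Yeast strain cln2 rad14, bearing defects in cell cycle control and DNA repair, serves as the test system; values reflect growth inhibition compared with vehicle.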

[11] = NCI Yeast Anticancer Drug Screen. Data for the bub3 strain (AID 167); settings: S. cerevisiae bub3 mutant strain, hits give high values
How it was run: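 Whole-cell yeast assay. The mutant strain was incubated with compounds, and growth inhibition was determined by comparison with vehicle-treated cells.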

[12] = NCI Yeast Anticancer Drug Screen. Data for the wt2 strain (AID 169);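 also: 0% = growth of vehicle-treated yeast cultures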; settings: S. cerevisiae wt2 strain growth inhibition, hits give high values
How it was run: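 Treated yeast vs. vehicle-treated yeast: growth inhibition determined.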

[13] = NCI Yeast Anticancer Drug Screen. Data for the mlh1 strain (AID 171);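 also: 0% = growth of vehicle-treated control cultures of the same strain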; settings: S. cerevisiae mlh1 strain growth inhibition, hits give high values
How it was run: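 A yeast strain with a defined genetic lesion serves as the test organism. Cultures receive compound or vehicle, and growth is measured.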

[14] = NCI Yeast Anticancer Drug Screen. Data for the sgs1 strain (AID 173);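 also: 0% = growth of vehicle-only control cultures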; settings: S. cerevisiae sgs1 mutant, hits give high values
How it was run: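 A genetically defined yeast mutant is incubated with the test compound, and its growth is compared to that of the same strain given vehicle.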

[15] = NCI Yeast Anticancer Drug Screen. Data for the mlh1 rad18 strain (AID 175); settings: S. cerevisiae mlh1 rad18 strain growth inhibition, hits give high values
How it was run: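 Steps: expose repair-defective yeast to compound; measure growth; express inhibition against vehicle-treated controls.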

[16] = NCI Yeast Anticancer Drug Screen. Data for the rad18 strain (AID 177); settings: S. cerevisiae rad18 mutant growth inhibition, hits give high values
How it was run: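 Measured value is growth inhibition of a yeast strain bearing a DNA repair alteration, referenced to vehicle-treated cells.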

[17] = at 5.0 µM (retest, dose inferred, filed as 0.5)
[18] = at 50.0 µM (retest, dose inferred, filed as 5.0)

C[n+]1c(-c2ccc(/C=N/NC(=O)c3ccc(C(=O)N/N=C/c4ccc(-c5cn6ccccc6[n+]5C)cc4)cc3)cc2)cn2ccccc21
growth inhibition ([1]; at 1.2 µM): 5%
growth inhibition ([1]; at 3.7 µM): 14%
growth inhibition ([1]; at 11.0 µM): 29%
growth inhibition ([1]; at 33.0 µM): 54%
growth inhibition ([1]; at 100.0 µM): 60%
growth inhibition ([2]; at 1.2 µM): 9%
growth inhibition ([2]; at 3.7 µM): 16%
growth inhibition ([2]; at 11.0 µM): 26%
growth inhibition ([2]; at 33.0 µM): 25%
growth inhibition ([2]; at 100.0 µM): 25%
growth inhibition ([3]; at 1.2 µM): 69%
growth inhibition ([3]; at 3.7 µM): 86% (active)
growth inhibition ([3]; at 11.0 µM): 94% (active)
growth inhibition ([3]; at 33.0 µM): 94% (active)
growth inhibition ([3]; at 100.0 µM): 94% (active)
growth inhibition ([4]; at 1.2 µM): 13%
growth inhibition ([4]; at 3.7 µM): 22%
growth inhibition ([4]; at 11.0 µM): 42%
growth inhibition ([4]; at 33.0 µM): 84% (active)
growth inhibition ([4]; at 100.0 µM): 71% (active)
growth inhibition ([5]; at 1.2 µM): 6%
growth inhibition ([5]; at 3.7 µM): 10%
growth inhibition [5, 17]: 15%
growth inhibition ([5]; at 11.0 µM): 16%
growth inhibition ([5]; at 33.0 µM): 55%
growth inhibition [5, 18]: 92% (active)
growth inhibition ([5]; at 50.0 µM): 81.2% (active)
growth inhibition ([5]; at 100.0 µM): 79% (active)
growth inhibition ([6]; at 1.2 µM): 7%
growth inhibition ([6]; at 3.7 µM): 13%
growth inhibition [6, 17]: -7%
growth inhibition ([6]; at 11.0 µM): 23%
growth inhibition ([6]; at 33.0 µM): 41%
growth inhibition [6, 18]: 63%
growth inhibition ([6]; at 50.0 µM): 49.4%
growth inhibition ([6]; at 100.0 µM): 76% (active)
growth inhibition ([7]; at 1.2 µM): -1%
growth inhibition ([7]; at 3.7 µM): 3%
growth inhibition ([7]; at 11.0 µM): 15%
growth inhibition ([7]; at 33.0 µM): 66%
growth inhibition ([7]; at 100.0 µM): 60%
growth inhibition [8, 17]: 24%
growth inhibition [8, 18]: 62%
growth inhibition ([8]; at 50.0 µM): 70.7% (active)
growth inhibition ([9]; at 1.2 µM): -2%
growth inhibition ([9]; at 3.7 µM): 0%
growth inhibition ([9]; at 11.0 µM): 13%
growth inhibition ([9]; at 33.0 µM): 30%
growth inhibition ([9]; at 100.0 µM): 38%
growth inhibition [10, 17]: 16%
growth inhibition [10, 18]: 78% (active)
growth inhibition ([10]; at 50.0 µM): 51.4%
growth inhibition ([11]; at 1.2 µM): -5%
growth inhibition ([11]; at 3.7 µM): 2%
growth inhibition [11, 17]: -1%
growth inhibition ([11]; at 11.0 µM): 13%
growth inhibition ([11]; at 33.0 µM): 70% (active)
growth inhibition [11, 18]: 91% (active)
growth inhibition ([11]; at 50.0 µM): 69.7%
growth inhibition ([11]; at 100.0 µM): 76% (active)
growth inhibition ([12]; at 1.2 µM): 13%
growth inhibition ([12]; at 3.7 µM): 27%
growth inhibition ([12]; at 11.0 µM): 63%
growth inhibition ([12]; at 33.0 µM): 88% (active)
growth inhibition ([12]; at 100.0 µM): 82% (active)
growth inhibition ([13]; at 1.2 µM): 3%
growth inhibition ([13]; at 3.7 µM): 11%
growth inhibition ([13]; at 11.0 µM): 37%
growth inhibition ([13]; at 33.0 µM): 69%
growth inhibition ([13]; at 100.0 µM): 84% (active)
growth inhibition ([14]; at 1.2 µM): 11%
growth inhibition ([14]; at 3.7 µM): 22%
growth inhibition ([14]; at 11.0 µM): 44%
growth inhibition ([14]; at 33.0 µM): 74% (active)
growth inhibition ([14]; at 100.0 µM): 81% (active)
growth inhibition [15, 17]: 50%
growth inhibition [15, 18]: 96% (active)
growth inhibition ([15]; at 50.0 µM): 92% (active)
growth inhibition ([16]; at 1.2 µM): 10%
growth inhibition ([16]; at 3.7 µM): 17%
growth inhibition ([16]; at 11.0 µM): 55%
growth inhibition ([16]; at 33.0 µM): 55%
growth inhibition ([16]; at 100.0 µM): 70% (active)

O=C(c1cc(=O)c2ccc(O)cc2o1)c1ccc(Cl)cc1Cl
growth inhibition ([1]; at 1.2 µM): -31%
growth inhibition ([1]; at 3.7 µM): -32%
growth inhibition ([1]; at 11.0 µM): 8%
growth inhibition ([1]; at 33.0 µM): 90% (active)
growth inhibition ([1]; at 100.0 µM): 92% (active)
growth inhibition ([2]; at 1.2 µM): -6%
growth inhibition ([2]; at 3.7 µM): 1%
growth inhibition ([2]; at 11.0 µM): -2%
growth inhibition ([2]; at 33.0 µM): 75% (active)
growth inhibition ([2]; at 100.0 µM): 92% (active)
growth inhibition ([3]; at 1.2 µM): -23%
growth inhibition ([3]; at 3.7 µM): -7%
growth inhibition ([3]; at 11.0 µM): 52%
growth inhibition ([3]; at 33.0 µM): 94% (active)
growth inhibition ([3]; at 100.0 µM): 96% (active)
growth inhibition ([4]; at 1.2 µM): -9%
growth inhibition ([4]; at 3.7 µM): -18%
growth inhibition ([4]; at 11.0 µM): 21%
growth inhibition ([4]; at 33.0 µM): 89% (active)
growth inhibition ([4]; at 100.0 µM): 90% (active)
growth inhibition ([5]; at 1.2 µM): -11%
growth inhibition ([5]; at 3.7 µM): -16%
growth inhibition [5, 17]: 23%
growth inhibition ([5]; at 11.0 µM): 12%
growth inhibition ([5]; at 33.0 µM): 94% (active)
growth inhibition [5, 18]: 95% (active)
growth inhibition ([5]; at 50.0 µM): 86.5% (active)
growth inhibition ([5]; at 100.0 µM): 93% (active)
growth inhibition ([6]; at 1.2 µM): -27%
growth inhibition ([6]; at 3.7 µM): -13%
growth inhibition [6, 17]: -30%
growth inhibition ([6]; at 11.0 µM): 5%
growth inhibition ([6]; at 33.0 µM): 80% (active)
growth inhibition [6, 18]: 95% (active)
growth inhibition ([6]; at 50.0 µM): 85.2% (active)
growth inhibition ([6]; at 100.0 µM): 93% (active)
growth inhibition ([7]; at 1.2 µM): 2%
growth inhibition ([7]; at 3.7 µM): 4%
growth inhibition ([7]; at 11.0 µM): 19%
growth inhibition ([7]; at 33.0 µM): 76% (active)
growth inhibition ([7]; at 100.0 µM): 91% (active)
growth inhibition [8, 17]: 3%
growth inhibition [8, 18]: 92% (active)
growth inhibition ([8]; at 50.0 µM): 88% (active)
growth inhibition ([9]; at 1.2 µM): -23%
growth inhibition ([9]; at 3.7 µM): -8%
growth inhibition ([9]; at 11.0 µM): 23%
growth inhibition ([9]; at 33.0 µM): 94% (active)
growth inhibition ([9]; at 100.0 µM): 92% (active)
growth inhibition [10, 17]: 13%
growth inhibition [10, 18]: 93% (active)
growth inhibition ([10]; at 50.0 µM): 78.2% (active)
growth inhibition ([11]; at 1.2 µM): -16%
growth inhibition ([11]; at 3.7 µM): -11%
growth inhibition [11, 17]: 23%
growth inhibition ([11]; at 11.0 µM): 46%
growth inhibition ([11]; at 33.0 µM): 95% (active)
growth inhibition [11, 18]: 97% (active)
growth inhibition ([11]; at 50.0 µM): 88.5% (active)
growth inhibition ([11]; at 100.0 µM): 94% (active)
